A selection: hits, their analogues and other compounds. The true share with any hit is near 5.7%.
GLP1R inv ag = GLP-1 receptor (human) inverse agonism; P43220; HEK293 GLP-1R CRE-luciferase, luminescence, 24 h; GLP-1R form is constitutively active; Potency, µM (series often up to 38.3 µM), without a hit: top-dose activity change, negative = inhibition, actives largely listed as inhibitors; hit rate 1.6% among 410,000; AID 624417; further: potency means the concentration at half of the fitted maximal effect; on the % scale 0 is the no-effect control and ±100 the full control effect; nearly all actives have a fitted effect of over 55% in size
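Stable HEK293 clone (constitutively active GLP-1R + cAMP-response luciferase); 200 cells/uL plated, 12 h pre-culture, compound 24 hr, 37 deg C/5% CO2; detection reagent 12 min RT; luminescence.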
D3 antag = antagonists of human D3 dopamine receptor; P35462; D3R cells, DiscoveRx beta-arrestin luminescence, antagonist mode; stronger effect = lower value; max response, negative = inhibition, %; hit rate 2.5% among 360,000; in the data active means max response below about -50%; inconclusive means no clear call, values can overlap the other calls; further: on the % scale 0 is the no-effect control and ±100 the full control effect
Target sequence (P35462 whole entry, looked up): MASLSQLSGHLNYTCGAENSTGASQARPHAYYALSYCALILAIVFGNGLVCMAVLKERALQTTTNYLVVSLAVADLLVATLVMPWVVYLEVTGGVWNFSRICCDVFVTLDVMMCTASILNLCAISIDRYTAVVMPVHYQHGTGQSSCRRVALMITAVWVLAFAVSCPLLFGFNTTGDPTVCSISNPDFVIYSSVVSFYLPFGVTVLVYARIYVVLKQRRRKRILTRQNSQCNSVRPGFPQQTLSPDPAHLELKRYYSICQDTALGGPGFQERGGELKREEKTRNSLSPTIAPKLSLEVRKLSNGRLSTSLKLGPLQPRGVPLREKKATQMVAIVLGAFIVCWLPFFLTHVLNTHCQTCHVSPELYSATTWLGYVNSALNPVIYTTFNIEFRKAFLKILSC
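Cells expressing the human receptor were seeded at 1500 cells/well, incubated overnight at 37 degrees C in 5% CO2, then exposed to library compounds with dopamine controls for 90 minutes at 37 degrees C before luminescent detection.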
GLP1R cytotox = cytotoxicity in counter-screen for GLP-1R inverse agonists. HEK293 cAMP-luciferase reporter cells, luminescence, 24 h. Potency, µM (series often up to 38.3 µM), inactives show top-dose activity change, negative = inhibition, usual class: inhibitors. hit rate 0.13% among 410,000;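 further: loss of luciferase light is scored as toxicity; potency means the concentration at half of the fitted maximal effect; on the % scale 0 is the no-effect control and ±100 the full control effect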
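Step one: seed cells (200 cells/uL, DMEM with 10% Nu serum, 1% pen-strep). Step two: 12-hour incubation at 37 deg C. Step three: pin 23 nL compound, incubate 24 hr. Step four: add luciferase reagent, read luminescence 12 min later.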
GLP-1R agonist = GLP-1 receptor (human) agonism; P43220; HEK293 GLP-1R CRE-luciferase, luminescence, 4-6 h; cells express a hypersensitive GLP-1R form; Potency, µM (titrated, usually from 45.6 µM), for the others: top-dose activation, usual class: activators; hit rate 0.007% among 380,000; AID 624172; further: potency means the concentration at half of the fitted maximal effect; % of control where 0% means no effect
ClpP mod = qHTS Assay for Activators of ClpP | ATP-dependent Clp protease proteolytic subunit (Bacillus subtilis (strain 168)), P80244 | purified B. subtilis ClpP, FRET peptide cleavage, 20 min | Potency, µM (titrated, usually from 57.5 µM), without a hit: top-dose activity change, negative = active | hit rate 1.9% among 340,000; active means well fitted falling curve with a large enough effect; inconclusive means small, poorly fitted or top-dose-only effect; inactive means no such curve, though single readings can be large or run the other way; further: potency means the concentration at half of the fitted maximal effect; the source files actives as falling curves though it sought activators and does not explain the sign; nearly all actives have a fitted effect of over 65% in size
Target sequence (P80244 whole entry, looked up): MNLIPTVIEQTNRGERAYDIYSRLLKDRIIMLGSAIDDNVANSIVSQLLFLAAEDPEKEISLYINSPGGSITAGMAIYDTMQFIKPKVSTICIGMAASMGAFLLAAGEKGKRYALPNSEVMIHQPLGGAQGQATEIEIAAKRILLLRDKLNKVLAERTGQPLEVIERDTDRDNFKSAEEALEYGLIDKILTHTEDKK
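Buffer: 100 mM Tris/HCl pH8, 100 mM KCl, 0.05% low protease BSA, 2.5% glycerol, 0.01% Tween-20. ClpP 10 microg/mL final; 20 min RT; delta FRET normalized to ADEP and DMSO controls.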
D3 ag = activates the human D3 dopamine receptor. max activation, %. D3R DiscoveRx beta-arrestin cells, luminescence, 90 min. P35462. hit rate 0.58% among 410,000; in the data active means max activation above about 30%; further: 0% is about no effect
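Cells at 1500/well, incubated overnight, then treated with pinned compounds (dopamine as control) for 90 min at 37 degrees C. DiscoveRx reagent added for 30 - 60 minutes at room temperature; luminescence read.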
Numbers without * were called inactive; u = inconclusive; x = not tested or not shown; ! = not confirmed by another sample; [ ] = dose if it differs, or a comment. Unless noted, the call rests on the fitted dose curve; in most records, active means well fitted curve in the direction sought with a large enough effect; inconclusive means small, poorly fitted or top-dose-only effect, or another doubt; inactive means no such curve, though single readings can be large; an effect the other way counts as inactive or inconclusive.

SMILES | GLP1R inv ag | D3 antag | GLP1R cytotox | GLP-1R agonist | ClpP mod | D3 ag
COc1ccc(-c2nc3sc(CCNC(=O)c4ccco4)c(C)n3n2)cc1 | -23% | x | -21% | 2% | 0% | -5
Cc1cccnc1C(c1ccc(F)cc1)N(C)C(=O)C1CCN(CCCOc2ccc(F)cc2)CC1 (configuration not stated) | u | -94* | 0% | -3% | 1% | -21
COc1cc(Cl)cc(/C=C/c2ccc3cccc(O)c3n2)c1OC | -2% | -94* | 0% | 6% | x | -1
CCOC(=O)c1c(C)n(-c2ccccc2)c2ccc(O)c(CN(C)C)c12 | 8.9µM* | -12 | -9% | 8% | x | 4
O=Cc1ccc(O)c2ncccc12 | -80% | -83* | 424% | 6% | x | -25
O=C(c1cc(-c2cccs2)nc2ccccc12)N1CCN(S(=O)(=O)c2cccc(F)c2)CC1 | u | 54 | 3% | -16% | 28µM* | 2
CCCc1nnc(NC(=O)Cc2coc3ccc(C)cc23)s1 | 7% | x | -6% | x | 0% | 0
Clc1ccc(CSc2nnc(CNc3cccc(Cl)c3)o2)cc1 | -8% | -57* | -17% | 7% | 1% | -21
Cc1ccc(CNC(=O)C(Cc2ccccc2)NS(=O)(=O)c2ccc(Br)s2)cc1 (configuration not stated) | 10µM* | 10 | -10% | 7% | 4% | 10
COc1ccccc1NC(=O)C1=C(C)Nc2nc(SCc3cccc(F)c3)nn2C1c1ccc(C(=O)O)cc1 (configuration not stated) | -8% | x | -10% | x | 1% | -3
Cc1ccc(NC(=O)CCCSc2nc3ccccc3[nH]2)cc1 | u | 3 | 1% | 18% | x | -1
Cc1ccc(Nc2c(-c3ccccn3)nc3ccc(C)cn23)cc1 | u | -78* | u | -5% | -6% | -29
CC[C@@]12C(=O)N(c3cccc(Br)c3)C(=O)N1[C@H](c1ccc(Cl)cc1)[C@@H]1C(=O)N(C3CCCCC3)C(=O)[C@@H]12 | u | 38 | 1% | -3% | 1% | 1
COc1cccc(CNC(=O)COC(=O)C23CC4CC(CC(Cl)(C4)C2)C3)c1 | -14% | 2 | -13% | 13% | 1% | -1
Cc1ccc(-c2nc3ccccn3c2NCc2ccc3c(c2)OCO3)cc1 | u | -21 | -4% | 1% | 32µM* | 2
CN(C)c1ccc(N=NS(=O)(=O)O)cc1 | x | x | x | -2%[96 µM] | x | -12
CCOC(=O)c1ccc(/C=C2/C=C(c3ccccc3)N(c3ccc(Cl)c(C(=O)O)c3)C2=O)cc1 | 10µM* | u | -15% | -1% | 1% | 3
CCN1CCN(c2ncc3c(n2)CCN(Cc2cc(Br)cs2)C3)CC1 | 4.5µM* | x | 12% | x | -20% | 1
COc1ccc2oc(C(=O)NC(C)c3ccccn3)c(C)c2c1 (configuration not stated) | 26% | -4 | 3% | 1% | 25µM* | -3
C[C@H](CO)N1C[C@H](C)[C@@H](CN(C)C(=O)Nc2ccc(C(F)(F)F)cc2)Oc2ccc(NS(=O)(=O)c3ccc(F)cc3)cc2C1=O | u | 0 | -19% | 6% | 0% | -5
CCOc1ccc(NC(=O)CCCN2C(=S)NC(C)(C)CC2C)cc1 (configuration not stated) | 1% | 0 | 12% | 7% | 28µM* | 5
O=C(c1cccs1)N(CCN1CCCCC1)CC1CCCN(C2CCCC2)C1 (configuration not stated) | u | -22 | u | 15% | 1% | -16
S=C(Nc1ccc(Nc2ccccc2)cc1)NC1CCCCCC1 | 5µM* | -22 | -8% | 5% | x | -2
Cc1ccn2c(Nc3ccc4c(c3)OCO4)c(-c3ccc(C)o3)nc2c1 | u | x | -1% | x | 4% | -5
CN(C1=C(NC(=O)c2ccc(Cl)cc2)C(=O)c2ccccc2C1=O)c1ccccc1 | u | -52* | -25% | -8% | -2% | -21
SMILES | GLP1R inv ag | D3 antag | GLP1R cytotox | GLP-1R agonist | ClpP mod | D3 ag
O=C(c1ccc(N2C(=O)c3ccccc3C2=O)cc1)N1CCCCC1 | 27% | 8 | -11% | -7% | 0% | 22
COc1ccccc1N1C(N)=NC(N)=NC1(C)C | 5% | -53*! | 10% | -5% | -3% | -11
CCN(CC)CCN(C(=O)c1cc2ccccc2cc1OC)c1nc2ccc(F)cc2s1 | 5µM* | u | -26% | -6% | -23% | -19
O=c1[nH]c2cc3c(cc2cc1C(c1nnnn1Cc1ccccc1)N1CCCCCC1)OCCO3 (configuration not stated) | 7% | -19 | 1% | -5% | -26% | -1
Fc1ccc(Nc2c3c(nc4nncn24)CCC3)cc1 | 3% | x | 1% | x | 2% | 3
Cc1cc(=O)oc2cc(OCC(=O)N3CCOCC3)ccc12 | 3% | -19 | 1% | 4% | 16µM* | 1
COc1cc(C(C)=O)ccc1OCCN1CCC(Cc2ccccc2)CC1 | u | -77* | u | 6% | x | -22
CN(C)S(=O)(=O)N(CC(=O)NCCSCc1ccc(Cl)cc1)c1ccccc1 | 8.9µM* | 0 | 5% | 15% | x | 4
O=C(Nc1ncc2c(n1)-c1ccccc1OC2)c1ccc(F)cc1 | -8% | 0 | 16% | 2% | x | 0
Cc1ccccc1-c1nc(SCC(=O)NCc2ccc(F)cc2)c2c(=O)n(C)c(=O)n(C)c2n1 | 1% | x | -7% | x | -1% | 1
CCn1cc(CNC(=O)c2cc(-c3ccc(C)cc3)nc3ccc(Br)cc23)c(C)n1 | 3% | x | 1% | x | -11% | 4
Clc1ccc(CNc2nc(CN3CCOCC3)nc3scc(-c4ccccc4)c23)cc1 | 3.2µM* | -5 | u | -3% | -2% | 0
CSc1ccc(-c2nc3cccc(C)n3c2Nc2ccc(Cl)cc2)cc1 | u | x | 2% | x | 4% | -10
CC(=O)Nc1ccc(NC(=S)NC(=O)c2ccc([N+](=O)[O-])cc2)cc1 | 2% | -14 | -3% | 2% | 6.3µM* | -21
CC(O)c1cccc(-c2ccc(CN3C[C@]4(CO)O[C@@H](CO)C[C@@H]4S3(=O)=O)cc2)c1 (some centres not stated) | -4% | 3 | -5% | 9% | 0% | 45*
CCOc1ccc(NC(=O)NCCN2CCN(c3ccccc3F)CC2)cc1 | -25% | -69* | -1% | -5% | -1% | 8
Cc1cc(S(=O)(=O)Nc2ccc(C(=O)N3CCN(c4ccccc4O)CC3)cc2)ccc1F | u | 43 | 11% | -3% | -1% | 32*
CC1Cc2ccccc2N1S(=O)(=O)c1nnc(NC(=O)c2ccccc2)s1 (configuration not stated) | u | x | -7% | x | 0% | -11
